# Active and inactive are the calls of the source. Unless noted, how the calls were made is not given here.
# What was measured:
# [1] = compounds binding Alexa647 anti-His antibody – biochemical, small-molecule microarray, 635 nm fluorescence, artefact control for SMM control protein annotation, primary screen (AID 1128); settings: higher = more signal;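 further: score merges feature fluorescence with signal-to-noise for each printed compound spot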
# [2] = tested on: Human papillomavirus type 1a E7 protein (residues 1-88); test: HPV1a E7 small-molecule binders, primary screen, biochemical, small-molecule microarray, residues 1-88, 635 nm (AID 1129); settings: small-molecule microarray binding, fluorescence 635 nm; higher = more signal
# [3] = molecular target: Focal adhesion kinase 1 (Homo sapiens) (UniProt Q05397); test: PTK2 protein binding on printed compound slides – biochemical, small-molecule microarray, 635/667 nm fluorescence, BSA, DTT, primary screen (AID 1130); settings: 635 nm fluorescence, higher = more signal;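 further: composite of spot emission at 667 nm and signal to noise over triplicate slides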
# Focal adhesion kinase 1 (Homo sapiens), sequence (Q05397 whole entry, looked up): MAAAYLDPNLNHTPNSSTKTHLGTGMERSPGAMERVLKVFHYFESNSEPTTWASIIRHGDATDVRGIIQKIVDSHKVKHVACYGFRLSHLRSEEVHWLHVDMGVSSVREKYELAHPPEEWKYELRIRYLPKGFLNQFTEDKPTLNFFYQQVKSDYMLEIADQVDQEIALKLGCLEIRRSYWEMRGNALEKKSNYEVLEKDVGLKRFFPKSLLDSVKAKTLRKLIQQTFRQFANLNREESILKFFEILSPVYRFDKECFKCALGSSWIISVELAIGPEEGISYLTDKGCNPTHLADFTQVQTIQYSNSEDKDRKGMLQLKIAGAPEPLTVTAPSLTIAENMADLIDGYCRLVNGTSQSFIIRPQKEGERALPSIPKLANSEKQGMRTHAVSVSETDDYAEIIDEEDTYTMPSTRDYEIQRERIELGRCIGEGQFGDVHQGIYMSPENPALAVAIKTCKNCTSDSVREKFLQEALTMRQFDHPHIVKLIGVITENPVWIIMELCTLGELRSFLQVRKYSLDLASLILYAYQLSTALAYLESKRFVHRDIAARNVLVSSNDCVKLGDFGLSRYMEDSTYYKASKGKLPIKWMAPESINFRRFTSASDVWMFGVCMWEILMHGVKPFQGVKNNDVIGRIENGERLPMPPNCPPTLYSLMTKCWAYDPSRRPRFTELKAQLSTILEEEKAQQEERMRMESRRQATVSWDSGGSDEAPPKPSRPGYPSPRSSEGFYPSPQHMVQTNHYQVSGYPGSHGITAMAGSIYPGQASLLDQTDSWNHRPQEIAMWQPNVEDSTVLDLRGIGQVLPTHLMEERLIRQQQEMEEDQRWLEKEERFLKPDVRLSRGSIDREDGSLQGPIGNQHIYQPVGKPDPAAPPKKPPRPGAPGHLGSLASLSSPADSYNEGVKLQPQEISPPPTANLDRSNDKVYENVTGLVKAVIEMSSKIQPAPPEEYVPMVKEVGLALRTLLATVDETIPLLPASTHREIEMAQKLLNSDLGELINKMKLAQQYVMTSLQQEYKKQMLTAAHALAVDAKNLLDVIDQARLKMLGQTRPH
# [4] = tested on: Fibrinogen (Alexa647-labelled); test: Alexa647-fibrinogen binding to printed small molecules – biochemical, small-molecule microarray, 635/667 nm fluorescence, artefact control for SMM control-protein annotation, profiling panel (AID 1131); settings: fibrinogen-A647 binding fluorescence, higher = more signal;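 further: z-score merges 667 nm fluorescence with per-spot signal-to-noise over triplicate slides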
# [5] = molecular target: Follistatin (Homo sapiens) (UniProt P19883); test: FST protein binding to printed compounds – biochemical, small-molecule microarray, 635/667 nm fluorescence, primary screen (AID 1132); settings: 635 nm fluorescence, higher = more signal
# Follistatin (Homo sapiens), sequence (P19883 whole entry, looked up): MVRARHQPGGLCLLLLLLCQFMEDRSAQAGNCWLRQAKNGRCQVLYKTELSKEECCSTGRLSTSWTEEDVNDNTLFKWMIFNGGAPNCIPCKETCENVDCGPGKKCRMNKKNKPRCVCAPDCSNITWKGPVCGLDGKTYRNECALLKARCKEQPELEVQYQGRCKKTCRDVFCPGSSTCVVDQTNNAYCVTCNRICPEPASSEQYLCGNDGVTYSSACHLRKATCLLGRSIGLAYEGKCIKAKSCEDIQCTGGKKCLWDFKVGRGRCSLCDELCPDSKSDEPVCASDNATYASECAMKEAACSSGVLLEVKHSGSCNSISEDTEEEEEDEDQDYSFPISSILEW
# [6] = molecular target: Fibroblast growth factor 2 (Homo sapiens) (UniProt P09038); test: basic fibroblast growth factor binding to printed compounds – biochemical, small-molecule microarray, 635/667 nm fluorescence, primary screen (AID 1133); settings: FGF2, fluorescence 635/667, higher = more signal
# Fibroblast growth factor 2 (Homo sapiens), sequence (P09038 whole entry, looked up): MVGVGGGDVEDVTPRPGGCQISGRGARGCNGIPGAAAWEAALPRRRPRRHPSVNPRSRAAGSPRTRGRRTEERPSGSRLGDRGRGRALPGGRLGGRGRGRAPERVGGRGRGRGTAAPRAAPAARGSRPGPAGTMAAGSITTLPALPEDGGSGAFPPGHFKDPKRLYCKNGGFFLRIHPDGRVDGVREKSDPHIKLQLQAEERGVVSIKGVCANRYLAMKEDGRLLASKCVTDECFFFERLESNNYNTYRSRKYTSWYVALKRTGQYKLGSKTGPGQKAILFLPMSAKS
# [7] = JC-1 mitochondrial potential readout, lung cancer cells – cell-based, A549, JC-1 fluorescence, basal, 24 h, 100 nL, profiling panel (AID 1138); settings: higher = more signal;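 further: A549 lung adenocarcinoma cells under basal conditions with no added stimulus; test concentration not given here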
# [8] = tested on: Lefty1; test: Lefty1 protein binding to printed compounds – biochemical, small-molecule microarray, 635/667 nm fluorescence, primary screen (AID 1139); settings: fluorescence 635/667, higher = more signal
# [9] = tested on: wheat germ agglutinin (Triticum aestivum), Alexa647-labelled; test: Alexa647-WGA lectin binding to printed small molecules – biochemical, small-molecule microarray, 635/667 nm fluorescence, artefact control for SMM control-protein annotation, profiling panel (AID 1140); settings: WGA-A647 binding, 635 nm fluorescence, higher = more signal;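 further: score merges 667 nm feature emission with signal to noise over triplicate slides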
# [10] = molecular target: Luciferin 4-monooxygenase (Photinus pyralis) (UniProt P08659); test: inhibition of purified Photinus pyralis luciferase – biochemical, luminescence, purified enzyme, 2006 set, primary screen (AID 1141); settings: purified firefly luciferase, SteadyGlo luminescence, 30 min; higher = more signal, called active from +8 up or from −8 down;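 further: cell-free assay with purified firefly luciferase at 100 ng per well in PBS; test concentration not given here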
# Luciferin 4-monooxygenase (Photinus pyralis), sequence (P08659 whole entry, looked up): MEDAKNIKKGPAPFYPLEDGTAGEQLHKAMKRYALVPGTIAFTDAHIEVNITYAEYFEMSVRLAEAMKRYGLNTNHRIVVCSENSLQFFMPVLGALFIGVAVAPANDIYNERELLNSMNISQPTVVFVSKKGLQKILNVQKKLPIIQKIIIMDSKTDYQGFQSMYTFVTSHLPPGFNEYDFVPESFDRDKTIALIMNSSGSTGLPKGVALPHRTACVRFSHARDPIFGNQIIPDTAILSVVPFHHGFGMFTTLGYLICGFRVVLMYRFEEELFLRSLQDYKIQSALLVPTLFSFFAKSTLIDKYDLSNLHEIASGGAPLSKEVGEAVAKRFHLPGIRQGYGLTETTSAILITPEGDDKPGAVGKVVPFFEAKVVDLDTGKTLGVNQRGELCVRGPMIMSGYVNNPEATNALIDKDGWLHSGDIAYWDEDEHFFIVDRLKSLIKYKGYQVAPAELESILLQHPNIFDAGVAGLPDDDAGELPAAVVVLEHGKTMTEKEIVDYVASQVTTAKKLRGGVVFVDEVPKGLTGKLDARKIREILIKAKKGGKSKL
# [11] = tested on: Wnt5a (protein binding on small-molecule microarray); test: small molecules binding Wnt5a protein – biophysical, small-molecule microarray, 635/667 nm fluorescence, primary screen (AID 1142); settings: 635 nm fluorescence, higher = more signal;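 further: fluorescence read at 667 nm with signal to noise per printed feature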
# [12] = ATP-based viability of Huh7 replicon cells – cell-based, CellTiter-Glo luminescence, basal, 48 h, cytotoxicity control for HCV replication inhibitor project, primary screen (AID 1143); settings: higher = more signal, called active from +8 up or from −8 down;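 further: Huh7 hepatoma cells carrying a hepatitis C replication reporter with no stimulus; test concentration not given here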
# [13] = Pseudomonas biofilm growth suppression – PAO1 strain, BacTiter-Glo luminescence, LB-PBS, primary screen (AID 1144); settings: P. aeruginosa PAO1 biofilm, 12 h, higher = more signal
# [14] = basal CRE-LacZ reporter activity in PC12 – cell-based, unstimulated, primary screen (AID 1145); settings: no forskolin, luminescence, 4.5 h, higher = more signal, called active from +8 up or from −8 down
# [15] = forskolin-driven CRE-LacZ activity in PC12 – cell-based, CRE-LacZ reporter, forskolin-stimulated, primary screen (AID 1146); settings: luminescence, 4.5 h, higher = more signal, called active from +8 up or from −8 down;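 further: PC12 cells with 6xCRE LacZ reporter stimulated by forskolin 10 µM; beta-galactosidase reporter signal reflecting CREB driven transcription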
# [16] = molecular target: Streptavidin (Streptomyces avidinii) (UniProt P22629); test: compounds binding control protein streptavidin – biophysical, small-molecule microarray, 635/667 nm fluorescence, artefact control for SMM compound annotation, primary screen (AID 1147); settings: higher = more signal;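 further: signal reflects streptavidin binding to arrayed compounds as a control protein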
# Streptavidin (Streptomyces avidinii), sequence (P22629 whole entry, looked up): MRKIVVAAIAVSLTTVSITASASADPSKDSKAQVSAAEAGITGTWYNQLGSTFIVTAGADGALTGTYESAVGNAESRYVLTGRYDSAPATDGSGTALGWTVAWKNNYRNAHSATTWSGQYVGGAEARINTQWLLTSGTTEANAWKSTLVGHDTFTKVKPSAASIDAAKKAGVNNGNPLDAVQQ
# [17] = probe aInhba binding on compound microarray – biochemical, small-molecule microarray, 635/667 nm fluorescence, primary screen (AID 1148); settings: higher = more signal;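 further: score merges 667nm spot fluorescence with signal-to-noise for antibody binding to printed compounds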
# [18] = molecular target: Torsin-1A (Homo sapiens) (UniProt O14656); test: TOR1A wild-type binding on microarray – cell lysate, small-molecule microarray, lysate, 635/667 nm, primary screen (AID 1149); settings: COS7 hTOR1A-WT lysate, 635 nm fluorescence, higher = more signal
# Torsin-1A (Homo sapiens), sequence (O14656 whole entry, looked up): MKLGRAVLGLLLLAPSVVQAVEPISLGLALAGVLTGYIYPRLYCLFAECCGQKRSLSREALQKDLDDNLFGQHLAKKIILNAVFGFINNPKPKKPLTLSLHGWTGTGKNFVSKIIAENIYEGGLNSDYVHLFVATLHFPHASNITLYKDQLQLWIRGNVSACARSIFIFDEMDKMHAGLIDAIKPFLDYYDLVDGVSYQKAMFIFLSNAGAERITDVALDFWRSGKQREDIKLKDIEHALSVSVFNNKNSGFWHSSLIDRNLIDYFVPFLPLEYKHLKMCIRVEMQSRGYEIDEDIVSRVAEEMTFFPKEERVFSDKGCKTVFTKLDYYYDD
# [19] = molecular target: Torsin-1A (Homo sapiens) (UniProt O14656); test: torsin A mutant lysate binding on microarrays – cell lysate, small-molecule microarray, COS7 lysate, 635/667 nm fluorescence, primary screen (AID 1150); settings: COS7 hTOR1A mutant lysate, 635 nm fluorescence, higher = more signal;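 further: score pools 667 nm emission and signal to noise measuring lysate protein binding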
# [20] = tested on: Sonic hedgehog protein (Shh); test: Sonic hedgehog microarray binding compounds – biochemical, small-molecule microarray, 635/667 nm fluorescence, primary screen (AID 1151); settings: 635 nm fluorescence, higher = more signal;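 further: Shh protein binding to compounds spotted on small-molecule microarray slides; score combines spot fluorescence intensity with signal-to-noise across triplicate slides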
SMILES,composite z-score [1],composite z-score [2],composite z-score [3],composite z-score [4],composite z-score [5],composite z-score [6],z-score [7],composite z-score [8],composite z-score [9],z-score [10],composite z-score [11],z-score [12],z-score [13],z-score [14],z-score [15],composite z-score [16],composite z-score [17],composite z-score [18],composite z-score [19],composite z-score [20]
COc1ccccc1CN1C(=O)c2ccccc2[C@@H](C(=O)NCCCN(C)C)[C@@H]1c1ccc(CO)cc1,0.802,0.232,-0.492,-0.741,0.104,0.303,2.1,0.409,0.131,0.731 (inactive),0.0968,-2.77 (inactive),-1.58 (inactive),0.531 (inactive),-0.744 (inactive),-0.523,0.0028,-0.236,-0.0195,-0.0791
CC(C)CNC(=O)[C@@H]1c2ccccc2C(=O)N(C(C)C)[C@H]1c1ccc(CO)cc1,-0.306,-0.341,-0.155,-1.18,0.659,0.427,0.484,-0.481,0.775,-0.207 (inactive),0.0274,-1.93 (inactive),-0.753 (inactive),-0.179 (inactive),-0.739 (inactive),-1.16,-0.0986,1.13,0.0411,0.35
CCC[C@@H]1C=C(C(=O)OCC)[C@H](c2ccccc2)N1S(=O)(=O)c1ccc(C)cc1,0.796,1.14,0.898,0.979,0.947,0.538,2.03,0.565,1.2,1.41 (inactive),0.539,-4.29 (inactive),1.18 (inactive),-0.527 (inactive),-0.578 (inactive),0.795,0.436,0.131,0.373,0.203
COCCOC(=O)N1C(=O)[C@@]2(c3cc(C#CC4(O)CCCCCC4)ccc31)[C@H](c1ccccc1OCCO)N1[C@H](c3ccccc3)[C@H](c3ccccc3)OC(=O)[C@H]1[C@@H]2C(=O)N1CCCCCCC1,0.663,1.23,0.504,0.733,1.45,1.09,-0.768,1.37,1.29,0.144 (inactive),0.611,-4.01 (inactive),-0.977 (inactive),-1.01 (inactive),0.881 (inactive),1.64,1.2,0.812,1.02,2.01
COCCCNC(=O)[C@@H]1c2ccccc2C(=O)N(Cc2cc(C(F)(F)F)cc(C(F)(F)F)c2)[C@H]1c1ccc(CO)cc1,0.358,0.6,0.358,-0.788,0.144,0.188,0.983,0.174,-0.672,0.0036 (inactive),0.128,-0.334 (inactive),0.608 (inactive),0.288 (inactive),-0.613 (inactive),-0.587,0.502,0.47,0.7,0.395
O=C1c2ccccc2[C@@]2(Cc3ccccc3N(Cc3ccccc3)C2=O)[C@H](c2ccc(CO)cc2)N1Cc1ccccc1,-1.16,-1.58,-0.667,-0.936,-1,-1.01,0.0926,-1.09,0.168,0.407 (inactive),-0.201,0.579 (inactive),-0.124 (inactive),0.0279 (inactive),0.806 (inactive),-0.0807,-0.176,-0.953,-0.773,-0.907
CC(C)C(=C=CC[C@@H](O)c1ccc(OCCO)cc1)CCO,-0.171,-0.744,-0.397,0.114,1.26,1.25,0.451,0.607,-0.154,-0.426 (inactive),0.224,-2.09 (inactive),-0.635 (inactive),-0.844 (inactive),-1.31 (inactive),-0.292,-0.0719,-0.0298,0.167,1.59
COCCOC(=O)N1C(=O)[C@@]2(c3cc(C#CC4=CCCCC4)ccc31)[C@H](C(=O)N1CCN(c3ncccn3)CC1)[C@H]1C(=O)O[C@H](c3ccccc3)[C@H](c3ccccc3)N1[C@@H]2c1ccccc1OCCO,0.353,1.18,0.377,0.936,1.18,0.956,-1.3,0.787,0.792,-1.22 (inactive),0.337,-5.9 (inactive),-2.51 (inactive),-2.11 (inactive),-1.32 (inactive),0.496,-0.0332,0.825,0.598,1.47
CC(C)C(=C=CC[C@@H](O)c1cccc(OCCO)c1)CCO,0.241,0.0895,-0.0966,0.236,1.14,1.61,0.265,0.524,0.271,-0.852 (inactive),0.263,-0.219 (inactive),-0.468 (inactive),1.37 (inactive),-0.755 (inactive),-0.236,0.442,0.462,0.0336,0.567
C=CCC(OC(C)=O)[C@@H]1[C@@H](N(Cc2ccc(-c3cccc(C(F)(F)F)c3)o2)C(=O)c2cccc3ccccc23)c2cc(OCCCO)ccc2N1C(=O)c1ccc2ccccc2c1 (stereo not given in full),0.272,-0.582,-0.118,-0.425,0.839,0.101,-0.251,0.429,0.0578,1.05 (inactive),-0.12,-1.6 (inactive),-0.924 (inactive),-0.71 (inactive),0.942 (inactive),-0.332,-0.118,-0.0205,-0.0418,1.23
